A selection: hits, their analogues and other compounds. The true share with any hit is near 8.1%.
KB-V1 cytotox = KB-V1 MDR subline cytotoxicity; KB-V1 MDR cells viability, CellTiter-Glo, 72 h; Potency, µM (doses to about 46.1 µM), actives largely listed as cytotoxic; 400,000 compounds, 3.4% hits; AID 1347076; further: nearly all actives have a fitted effect of over 60% in size
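KB-V1, DMEM (no phenol red) + 10% FBS; cpd pin-transferred, titration series; 72 h, 37 degrees C; CellTiter-Glo, luminescence. Data normalized, curve-fit.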
ELG1 DNA repair = ELG1-dependent DNA repair inhibition. HEK293T ELG1-luciferase reporter, luminescence, 16 h; DNA damage induced by 5-fluorouridine. Potency, µM (series often up to 46.1 µM), usual class: inhibitors. 330,000 compounds, 2.3% hits. AID 504467; further: nearly all actives have a fitted effect of over 55% in size
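Reporter activity after DNA damage by 5-fluorouridine is monitored. Compound-treated cells incubate 16 hr at 37 °C, then ONE-Glo is added for 30 min before luminescence reading.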
MCF10A rereplic = DNA re-replication induction in MCF 10a cells | MCF 10A DNA re-replication, Hoechst nuclear intensity, 48 h | Potency, µM (top dose mostly 46.1 µM), usual class: activators | 350,000 compounds, 2.9% hits; further: nearly all actives have a fitted effect of over 50% in size
SW480 rerep = inducers of DNA re-replication in SW480 colon cancer cells; SW480 DNA re-replication, Hoechst DNA content imaging, 48 h; Potency, µM (highest dose often 46.1 µM), usual class: activators; 340,000 compounds, 1.8% hits; further: nearly all actives have a fitted effect of over 55% in size
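Treated cells incubate 48 hr (37 C, 5% CO2), are stained 40 min with Hoechst, and nuclear fluorescence is enumerated; a rise in nuclei with high DNA signal marks re-replication.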
KB-3-1 cytotox = KB-3-1 parental cell cytotoxicity; KB-3-1 viability, CellTiter-Glo ATP luminescence, 72 h; Potency, µM (titrated, usually from 46.1 µM), most hits filed as cytotoxic; 400,000 compounds, 1.4% hits; further: nearly all actives have a fitted effect of over 60% in size
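Cytotoxicity measured as CellTiter-Glo luminescence after 72 h at 37 C. Compound titrations were pinned onto drug-naive KB-3-1 parental adenocarcinoma cells grown in DMEM with 10% FBS, and normalized data fitted to concentration-response curves.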
Large screens that a line does not name were inactive. The call rests on the fitted dose curve; in most records, active means well fitted curve in the direction sought with a large enough effect; inconclusive means small, poorly fitted or top-dose-only effect, or another doubt; inactive means no such curve, though single readings can be large; an effect the other way counts as inactive or inconclusive.

Cn1c(=O)[nH]c(=O)c2c1nc(NCc1ccccc1)n2CCCc1ccccc1	KB-V1 cytotox 12µM
Cc1nc(SCC(=O)Nc2ccccc2Cl)oc1C	none
O=C(Nc1ccc(OC(F)(F)F)cc1)c1nc2ccccc2nc1N1CCCCC1	none (no result: ELG1 DNA repair, MCF10A rereplic, SW480 rerep)
Cc1ccc(N=C2CCCN2Cc2ccccc2)c(C#N)c1	KB-V1 cytotox 18µM, KB-3-1 cytotox inconclusive
COc1cccc(CNc2cccc(C(F)(F)F)c2)c1O	ELG1 DNA repair inconclusive, KB-3-1 cytotox 21µM
COC(=O)C1(CC2CC(c3ccccc3)=NO2)CCN(C(=O)OC(C)(C)C)CC1 (stereo not given)	MCF10A rereplic inconclusive (no result: ELG1 DNA repair)
CC(C)Oc1ccc(C(=O)CCN2CCOCC2)cc1	KB-V1 cytotox inconclusive, MCF10A rereplic inconclusive, SW480 rerep inconclusive (no result: ELG1 DNA repair)
Cc1nc(N2CCN(c3ccccn3)CC2)c2c(C)c(C(=O)N3CCN(c4cccc(Cl)c4)CC3)sc2n1	ELG1 DNA repair 12µM, MCF10A rereplic inconclusive
CCOC(=O)[C@@H]1[C@H]2COc3cc(OC)ccc3[C@H]2N2C(=O)N(c3ccc(C(F)(F)F)cc3)C(=O)[C@]12C	KB-V1 cytotox inconclusive, ELG1 DNA repair 23µM, KB-3-1 cytotox inconclusive
O=C(NCC(c1cccs1)S(=O)(=O)c1cccs1)c1cccc(F)c1 (stereo not given)	none (no result: ELG1 DNA repair, MCF10A rereplic, SW480 rerep)
N=c1oc2c3c4c(cc2cc1C(=O)Nc1ccccc1)CCCN4CCC3	ELG1 DNA repair inconclusive, MCF10A rereplic 4.1µM, SW480 rerep 1.4µM
COc1ccccc1CN(C)C(=O)c1ccccc1Sc1ccccc1C#N	KB-V1 cytotox inconclusive, MCF10A rereplic inconclusive
CCCCC[C@@H](C)N1C[C@H](COCc2ccccc2)Oc2cc(N3CC[C@@H](N(C)C)C3)ccc2S1(=O)=O	KB-V1 cytotox 16µM, KB-3-1 cytotox inconclusive (no result: ELG1 DNA repair, MCF10A rereplic, SW480 rerep)
CCOC(=O)c1nnn(CC(=O)Nc2cc(C)cc(C)c2)c1C(=O)OCC	KB-V1 cytotox inconclusive (no result: ELG1 DNA repair, MCF10A rereplic, SW480 rerep)
CCCCCCCC[n+]1cccc2c3ccccc3ccc21	ELG1 DNA repair inconclusive, MCF10A rereplic inconclusive, SW480 rerep inconclusive, KB-3-1 cytotox inconclusive
C=C(C)C(=O)N1CCN(C(=O)C(=C)C)c2ccccc21	none (no result: ELG1 DNA repair)
CCOC(=O)C1=CCN(S(=O)(=O)c2cccc(Cl)c2)C1c1cccc(F)c1 (stereo not given)	KB-V1 cytotox inconclusive (no result: ELG1 DNA repair, MCF10A rereplic, SW480 rerep)
CC(=O)Nc1ccc(S(=O)(=O)N2CCC(N3CCCC3)CC2)cc1	none
O=C(CSc1nnc(Cn2nnc3ccccc32)o1)Nc1cccc(Cl)c1	none
CC1(C)Cc2ccccc2C(/C(=N\Nc2cccc(Cl)c2)C(N)=O)=N1	ELG1 DNA repair 16.4µM, MCF10A rereplic inconclusive, KB-3-1 cytotox inconclusive
COc1cc(C(=O)NCCOc2cccc3cccnc23)cc(OC)c1OC	ELG1 DNA repair 8.2µM
COC(=O)Cc1c[nH]c2cccc(OCC(O)CN(Cc3ccc([N+](=O)[O-])cc3)C(C)(C)C)c12 (stereo not given)	KB-V1 cytotox 5.8µM, ELG1 DNA repair inconclusive
CN(C)/C=N/c1nc2c(ncn2C2CC(O)C(CO)O2)c(=O)[nH]1 (stereo not given)	none (no result: ELG1 DNA repair, MCF10A rereplic, SW480 rerep)
CCCCCn1c(CN2CCN(CCO)CC2)nc2c1c(=O)n(C)c(=O)n2C	none
CN(/N=C/c1c[nH]c2ccccc12)c1cnn(-c2ccc(F)c(Cl)c2)c(=O)c1Cl	MCF10A rereplic inconclusive
Cc1nc(C(F)(F)F)ccc1C(=O)N1CCC1(C)C(=O)NS(=O)(=O)c1ccc(C#N)cc1 (stereo not given)	none (no result: ELG1 DNA repair, MCF10A rereplic, SW480 rerep)
COc1ccc(CNC(=O)CCCN2C(=O)c3cccnc3Oc3ccc(Cl)cc32)cc1	none (no result: ELG1 DNA repair, MCF10A rereplic, SW480 rerep)
CCN(CC)S(=O)(=O)c1ccc(N2CCN(S(=O)(=O)c3ccc4c(c3)OCCO4)CC2)nc1	ELG1 DNA repair 9.2µM, KB-3-1 cytotox inconclusive
COc1ccc(/C=N/NC(=O)C(=O)/C=C2\NC3(CCCC3)Cc3ccccc32)cc1	KB-V1 cytotox inconclusive, ELG1 DNA repair 23µM
CCOC(=O)Nc1ccc2c(COC(=O)C(NS(=O)(=O)c3ccc(Cl)cc3)C(C)O)cc(=O)oc2c1 (stereo not given)	ELG1 DNA repair 21µM
CCNC(=O)C1(C)CCN(C(=O)c2ccc3ccccc3c2)C1 (stereo not given)	none (no result: ELG1 DNA repair, MCF10A rereplic, SW480 rerep)
CCOC(=O)c1ccc(NC(=O)Nc2ccc3c(c2)OCCO3)cc1	KB-V1 cytotox 15µM, KB-3-1 cytotox inconclusive
S=c1[nH]c2ccc(Cl)cc2[nH]1	KB-V1 cytotox 18µM
COc1cccc(-c2csc(N3CCN(C(=S)Nc4ccccc4OC)CC3)n2)c1	KB-V1 cytotox inconclusive, MCF10A rereplic 8.2µM
O=C(c1ccc(Cl)c(S(=O)(=O)N2CCCCCC2)c1)N1CCCCC1	none
O=C(CC1S/C(=N/N=C/c2cccs2)NC1=O)Nc1ccc(Cl)cc1 (stereo not given)	none
CCSC1=NC2(CCN(C(=O)NC3CCCCC3)CC2)N=C1c1ccc(OC)cc1	none (no result: ELG1 DNA repair, MCF10A rereplic, SW480 rerep)
COc1ccc(/C=C/c2ccncc2)cc1OC	ELG1 DNA repair inconclusive
Cc1ncccc1C(=O)N1CCCC(c2cc(C(=O)Nc3ccc(C(C)(C)C)cc3)no2)C1 (stereo not given)	none (no result: ELG1 DNA repair, MCF10A rereplic, SW480 rerep)
C=C1C(=O)O[C@@H]2[C@H]3O[C@]3(C)CC/C=C(\C)CC[C@@H]12	MCF10A rereplic 4.1µM (no result: ELG1 DNA repair)
O=C(c1nnsc1S(=O)(=O)c1ccc(Cl)cc1)N1CCOCC1	MCF10A rereplic 3.55µM, SW480 rerep inconclusive, KB-3-1 cytotox inconclusive
O=C(Cc1ccccc1F)Nc1cc(S(=O)(=O)N2CCCCC2)ccc1N1CCOCC1	none (no result: ELG1 DNA repair, MCF10A rereplic, SW480 rerep)
Cn1c(N)c(C(=O)COC(=O)Cc2ccc(F)cc2)c(=O)n(C)c1=O	none
COC(=O)C1=C(C)N(Cc2ccc(C)cc2)C(=O)/C1=C\c1ccc(O)c(OC)c1	KB-V1 cytotox inconclusive, MCF10A rereplic inconclusive
Cc1c(C(=O)C(=O)N2c3ccc(F)cc3CCC2C)c2ccccc2n1C (stereo not given)	KB-V1 cytotox 2.9µM, MCF10A rereplic 2.6µM, SW480 rerep 7.3µM, KB-3-1 cytotox 2.9µM
O=c1[nH][nH]c2c1[C@H](c1ccc(Cl)cc1)O[C@H](C1CC1)C2	none (no result: ELG1 DNA repair, MCF10A rereplic, SW480 rerep)
CCOc1ccc(OCC)c(S(=O)(=O)NCCOC23CC4CC(CC(C4)C2)C3)c1	KB-V1 cytotox inconclusive, ELG1 DNA repair inconclusive, MCF10A rereplic inconclusive, KB-3-1 cytotox inconclusive
Cc1nc(N2CCOCC2)c2c(C)c(C(=O)Nc3ccccc3C(F)(F)F)sc2n1	KB-V1 cytotox inconclusive, ELG1 DNA repair 16µM
CCNC(=S)N1CCN(c2ccc([N+](=O)[O-])cc2)CC1	none
C=CC(=O)Nc1cccc(Oc2ccnc3[nH]ccc23)c1	MCF10A rereplic inconclusive, SW480 rerep inconclusive, KB-3-1 cytotox inconclusive (no result: ELG1 DNA repair)
CCc1nc(N2CCN(C(=O)c3ccco3)CC2)c2oc3ccccc3c2n1	KB-V1 cytotox 21µM, ELG1 DNA repair inconclusive, MCF10A rereplic inconclusive, SW480 rerep 12µM

Screens (PubChem BioAssay)
